Results taken from PubChem BioAssay (NCI).
The panel holds about 79,000 compounds, 15% with a hit somewhere; the sample as a whole holds those more often. Unmarked numbers belong to inactive results. The source made the active and inactive calls. No stated cut-off is given here; in the data, active means growth inhibition above about 70%; inactive means the rest.

Assays:
[1] = NCI Yeast Anticancer Drug Screen. Data for the rad50 strain (AID 155);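 further: 0% = growth of vehicle-only cultures of the same strain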; conditions: S. cerevisiae rad50 strain growth inhibition, hits give high values
How it was run: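 Vehicle-treated cultures provide the reference for the growth inhibition reported for compound-exposed, repair-deficient yeast.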

[2] = NCI Yeast Anticancer Drug Screen. Data for the mec2-1 strain (AID 157); conditions: S. cerevisiae mec2-1 strain, hits give high values
How it was run: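 Test agents were screened against the mec2-1 yeast strain, with defined DNA repair or cell cycle alteration. Growth was scored as inhibition against vehicle-only controls.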

[3] = NCI Yeast Anticancer Drug Screen. Data for the sgs1 mgt1 strain (AID 161);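 further: 0% = growth of cultures given vehicle only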; conditions: S. cerevisiae sgs1 mgt1 strain, hits give high values
How it was run: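 Mutant yeast exposed to compound; growth scored against vehicle-only wells.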

[4] = NCI Yeast Anticancer Drug Screen. Data for the cln2 rad14 strain (AID 165);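 further: 0% = growth equal to vehicle treated cultures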; conditions: S. cerevisiae cln2 rad14 strain, hits give high values
How it was run: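 Growth of compound-exposed yeast (cln2 rad14 genotype) measured and expressed as inhibition relative to vehicle.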

[5] = NCI Yeast Anticancer Drug Screen. Data for the bub3 strain (AID 167); conditions: S. cerevisiae bub3 mutant strain, hits give high values
How it was run: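 Mutant yeast screening strain plus compound; vehicle-treated cultures serve as the 0% inhibition reference.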

[6] = NCI Yeast Anticancer Drug Screen. Data for the mlh1 rad18 strain (AID 175); conditions: S. cerevisiae mlh1 rad18 strain growth inhibition, hits give high values
How it was run: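 In this whole-cell yeast screen, a strain with altered DNA damage repair is challenged with compound, and its growth is measured against matched vehicle-treated controls.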

[7] = at 5.0 µM (retest, dose inferred, filed as 0.5)
[8] = at 50.0 µM (retest, dose inferred, filed as 5.0)

Structure (SMILES)	growth inhibition [1, 7]	growth inhibition [1, 8]	growth inhibition ([1]; at 50.0 µM)	growth inhibition [2, 7]	growth inhibition [2, 8]	growth inhibition ([2]; at 50.0 µM)	growth inhibition [3, 7]	growth inhibition [3, 8]	growth inhibition ([3]; at 50.0 µM)	growth inhibition [4, 7]	growth inhibition [4, 8]	growth inhibition ([4]; at 50.0 µM)	growth inhibition [5, 7]	growth inhibition [5, 8]	growth inhibition ([5]; at 50.0 µM)	growth inhibition [6, 7]	growth inhibition [6, 8]	growth inhibition ([6]; at 50.0 µM)
CC=CCOc1cc(NC(=S)OC(C)C)ccc1Cl (mixture of isomers)	28%	94% (active)	79.2% (active)	18%	97% (active)	89.2% (active)	31%	92% (active)	88.4% (active)	22%	96% (active)	90% (active)	27%	97% (active)	89.7% (active)	25%	96% (active)	85.8% (active)
CC(C)c1ccc(C2C3=C(N=C4SCC(=O)N42)C(=O)c2ccccc23)cc1 (stereo not given)	7%	-6%	86.7% (active)	-20%	3%	68.2%	-6%	5%	89.2% (active)	-31%	8%	83% (active)	-41%	41%	80.3% (active)	-39%	2%	42.2%
CC(C)Cc1cc(O)cc2ccccc12	4%	98% (active)	98.9% (active)	5%	99% (active)	99.2% (active)	3%	98% (active)	98.5% (active)	2%	97% (active)	98.4% (active)	5%	99% (active)	98.5% (active)	0%	98% (active)	98.8% (active)
O=C(O)/C=C/CCC1SCC2NC(=O)NC21 (stereo not given)	96% (active)	96% (active)	80.3% (active)	98% (active)	97% (active)	84.2% (active)	96% (active)	96% (active)	88.3% (active)	94% (active)	95% (active)	84% (active)	97% (active)	97% (active)	87.5% (active)	96% (active)	96% (active)	83% (active)
COc1cc(C/C=C/c2ccccc2)c(OC)cc1O	18%	30%	63.6%	18%	24%	61.7%	15%	37%	54.4%	18%	29%	76% (active)	20%	29%	64.8%	17%	35%	48.5%
O=C(O)CCCCCCCCCC[S+](CCO)CCO	-2%	31%	43.2%	3%	29%	26.4%	2%	50%	62.1%	20%	12%	67.5%	3%	12%	37.4%	1%	44%	34.5%
CC(=O)n1c(=S)n(C(C)=O)c2ccccc21	2%	83% (active)	51.5%	-16%	89% (active)	54.4%	-24%	76% (active)	40.2%	10%	39%	67.8%	-23%	76% (active)	71.1% (active)	-13%	94% (active)	30.1%
O=C1CCC(Cc2ccccc2Br)C(=O)N1 (stereo not given)	-5%	10%	-10.8%	-1%	6%	36%	11%	92% (active)	97.2% (active)	-4%	8%	-39.2%	-4%	6%	-45.5%	-7%	6%	6.35%
Cn1c(=O)nc2n(-c3ccc(Cl)cc3)c3cc(Cl)ccc3nc-2c1=O	7%	20%	20.6%	4%	9%	24.1%	9%	15%	7.8%	15%	20%	16.9%	17%	18%	-6.9%	7%	20%	77% (active)
O=C(Nc1cccc(Cl)c1)c1ccc([N+](=O)[O-])cc1	10%	8%	-8.65%	-11%	-6%	-10.8%	6%	4%	-12.7%	4%	17%	-27.4%	23%	32%	-6.8%	17%	26%	-0.9%
